FLuc modulator = firefly luciferase modulation, counter-screen for miR-21 project. P08659. purified FLuc, Km substrates, luminescence inhibition. Potency, µM (highest dose often 57.5 µM), for inactives: at the top dose activity change, negative = inhibition, actives largely listed as inhibitors. 360,000 tested, 6.9% active;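 further: plate controls were vehicle for no effect and reference inhibitor for full effect; nearly all actives have a fitted effect of over 55% in size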
Target sequence (P08659 whole entry, looked up): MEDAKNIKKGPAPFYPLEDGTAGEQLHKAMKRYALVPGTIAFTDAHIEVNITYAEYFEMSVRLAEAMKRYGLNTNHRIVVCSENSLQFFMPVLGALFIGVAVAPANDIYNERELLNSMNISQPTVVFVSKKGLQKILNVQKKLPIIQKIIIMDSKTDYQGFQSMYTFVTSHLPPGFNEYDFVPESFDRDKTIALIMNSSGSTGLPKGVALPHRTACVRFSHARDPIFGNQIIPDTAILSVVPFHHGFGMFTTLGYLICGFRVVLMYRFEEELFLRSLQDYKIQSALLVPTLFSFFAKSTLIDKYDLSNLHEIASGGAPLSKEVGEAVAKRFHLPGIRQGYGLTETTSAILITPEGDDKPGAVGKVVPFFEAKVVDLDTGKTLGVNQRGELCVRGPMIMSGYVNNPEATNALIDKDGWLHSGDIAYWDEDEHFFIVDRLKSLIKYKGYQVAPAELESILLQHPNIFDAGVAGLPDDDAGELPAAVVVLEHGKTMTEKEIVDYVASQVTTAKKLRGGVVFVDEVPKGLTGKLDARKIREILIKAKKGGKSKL
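Biochemical qHTS of compounds, final roughly 60 µM downward over six points, against 10 nM purified firefly luciferase using Km concentrations of substrates (10 uM D-luciferin, 10 uM ATP) in Tris acetate pH 7.5 buffer; luminescence output.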
NPC1 promoter act = activators of NPC1 promoter; Huh7 NPC1 promoter luciferase reporter, 24 h; Potency, µM (titrated, usually from 9.22 µM), for inactives: top-dose activation, actives largely listed as activators; 320,000 tested, 2.4% active; further: % of control where 0% means no effect; nearly all actives have a fitted effect of over 60% in size
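Cells: Huh7 expressing luciferase under the NPC1 promoter, 1500/well. Seeded 2 h, compound added, incubated 24 h at 37 °C. Luciferase reagent, 10 min ambient, then luminescence.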
SMN2 splice enh = increases expression of the SMN2 splice variant. HEK293 SMN2-luciferase splicing reporter, luminescence, 30-36 h. Potency, µM (titrated, usually from 46.1 µM), inactives show top-dose activity change, positive = activation, usual class: activators. 210,000 tested, 2.8% active. AID 1458; further: % of control where 0% means no effect; nearly all actives have a fitted effect of over 55% in size
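HEK293 cells carry an SMN2 minigene-luciferase reporter in which exon 7 inclusion puts luciferase in frame. Cells were seeded at 2000 cells/well, attached for 10-12 hours, then exposed to compounds for 30-36 hours at 37C before ONE-Glo luminescence.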
ELG1 genotoxic = genotoxicity induction in ELG1-luciferase HEK293T cells. HEK293T ELG1-luciferase reporter, luminescence, 16 h. Potency, µM (series often up to 46 µM), without a hit: at the top dose activity change, positive = activation, actives largely listed as activators. 330,000 tested, 1.3% active. AID 504466; further: % of control where 0% means no effect; nearly all actives have a fitted effect of over 60% in size
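ELG1-luciferase HEK293T cells, 2,000/well; compound pinned in; 16 hr, 37 °C, 5% CO2; ONE-Glo, 30 min RT; luminescence on CCD imager.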
Rab9 prom act = activators of Rab9 promoter; 320,000 tested, 2.8% active; Huh7 Rab9 promoter-luciferase reporter, luminescence, 24 h; Potency, µM (titrated, usually from 9.22 µM), for the others: at the top dose activation, negative = inhibition, actives largely listed as activators; further: % of control where 0% means no effect; nearly all actives have a fitted effect of over 60% in size
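Cells were plated at 1500 per well in reduced-serum medium with 10% FBS and left 2 h. Compound in DMSO was then added for 24 h at 37 °C. Reporter signal was read by luminescence after 10 min with luciferase detection reagent.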
* = called active by the depositor; ? = inconclusive; . = no result given; [ ] = remark or other dose. Most compounds without a hit are left out; they make up all but 7.4% or so of the library. The call rests on the fitted dose curve; in most records, active means well fitted curve in the direction sought with a large enough effect; inconclusive means small, poorly fitted or top-dose-only effect, or another doubt; inactive means no such curve, though single readings can be large; an effect the other way counts as inactive or inconclusive. Potency means the concentration at half of the fitted maximal effect.

SMILES	FLuc modulator	NPC1 promoter act	SMN2 splice enh	ELG1 genotoxic	Rab9 prom act
CO[C@H]1[C@H](O)[C@H](O[C@@H]2[C@H](Oc3cccc4c(O)c5c(=O)oc6ccc(C)c7c(=O)oc(c34)c5c67)O[C@@H](C)[C@H](O)[C@H]2O)O[C@@H](C)[C@@H]1O	.	.	19%[9.22 µM]	.	.
CCOc1ccc(NC(=O)c2cccn(Cc3cccc(Cl)c3)c2=O)cc1	17µM*	.	.	.	.
CCCCSc1nc2c(cnn2-c2ccccc2)c(=O)n1N	6.7µM*	2.8µM*	10µM*	?	1.8µM*
CCOC(=O)[C@@H]1[C@@H]2c3ccccc3-c3ccccc3[C@H]2C[C@H]1O	.	.	-7%[9.22 µM]	.	.
CC(C)(C)C(=O)CP(=O)(O)O	.	.	4%[9.22 µM]	.	.
COc1ccc2c(c1)NP(=S)(Oc1ccccc1)N2 (stereo not given)	6.7µM*	19%	.	?	0%
CN(C)C(=O)Oc1ccc2c(c1)O/C(=C\c1cccc([N+](=O)[O-])c1)C2=O	0%	1%	.	1%	-4%
N[C@@H](Cc1c[nH]c2cc([N+](=O)[O-])ccc12)C(=O)O	.	.	-4%[9.22 µM]	.	.
Cc1ccccc1N1C(=O)/C(=C/c2ccco2)C(=O)NC1=S	24µM*	-2%	.	-6%	1%
O=c1[nH]c(=O)n(-c2ccccc2F)c(O)c1/C=C1\C=Nc2ccccc21	17µM*	-1%	.	14%	-9%
CC(C)c1ccc(-n2c(O)c(/C=N/NC(=O)c3ccccc3O)c(=O)[nH]c2=S)cc1	27µM*	5%	.	0%	2%
O=C(O)/C=C\C(=O)Nc1ccc(Oc2ccc(Br)cc2)cc1	19µM*	-1%	-12%	0%	-3%
CNC(=O)Oc1ccc(-c2cn3cc(Cl)ccc3n2)cc1	1.1µM*	0.89µM*	5µM*	?	0.63µM*
CC(=O)c1ccc(NC(=O)c2cc(CC(C)C)on2)cc1	?	5%	0%	18µM*	0%
O=C(CSc1ccc(-c2ccco2)nn1)Nc1ccccc1	?	3%	-21%	-1%	18%
CCOc1ccc(C(=O)N2CCC(c3noc(-c4ccc(S(=O)(=O)N5CCCC5)cc4)n3)CC2)cc1	1%	.	-54%	.	.
CN(C)C(=O)Oc1ccc2c(c1)O/C(=C\c1cccc(Cl)c1)C2=O	27µM*	?	.	13%	?
CN1C(=O)C(=Cc2ccc(N3CCOCC3)o2)C(=O)N(C)C1=O	?	3%	?	14%	4%
CCN(CC)C(=O)c1ccc(NC(=O)Nc2ccccc2F)cc1	1.5µM*	0.32µM*	2.8µM*	?	?
Cc1cc(C=O)c(C)n1C1CCCCC1	-6%	0%	2%	3%	0%
CN(C)C(=O)Nc1cccc(C(F)(F)F)c1	.	.	-2%	.	.
O=C(CN1CCCCC1)c1ccccc1F	3%	-22%	6%	-1%	4%
O=C(O)C(Cl)Br (stereo not given)	.	.	-2%	.	.
CCCCc1nn2c(=O)cc(COC(=O)Cc3ccccc3)nc2s1	-2%	.	.	.	.
CN(C)c1ccc(N)cc1	.	.	-13%	.	.
Cc1ccc(-c2nc3ccccc3c(=O)n2-c2ccc(O)cc2)cc1	0%	-8%	-28%	-10%	-4%
CC1CCN(C(=O)COC(=O)c2cn(C)c3ccccc23)CC1	24µM*	-3%	.	7%	-2%
Cc1cccc(N2CCc3c2nc2ccccc2c3N)c1	21µM*	24%	-5%	-18%	7%
COc1ccc(OCCOc2cccc(C=C3C(=O)NC(=O)NC3=O)c2)cc1	8.5µM*	0.32µM*	.	1%	0.11µM*
CCc1nnc(NC(=O)CSc2ccc(-c3ccco3)nn2)s1	15µM*	0%	-26%	10%	0%

Assay outcomes: PubChem BioAssay, National Center for Advancing Translational Sciences (NCATS)
